Screening results from PubChem.
NS1 inh = qHTS Assay for Inhibitors of Influenza NS1 Protein Function; Potency, µM (top dose mostly 46.1 µM), inactives show at the highest dose activity, positive = more growth; hit rate 0.4% among 270,000; calls by dose curve; note: actives are rising curves; nearly all actives have a fitted effect of over 50% in size
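Compounds were scored for reversing the slow growth caused by influenza A NS1 in S. cerevisiae, measured by optical density at 600 nm. Assay medium contained 2% galactose at pH 6.0; NS1-free yeast of the same strain were the positive control.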
AmpC inh detg = qHTS Inhibitors of AmpC Beta-Lactamase (assay with detergent) | P00811 | AmpC hydrolysis of nitrocefin, absorbance 480 nm, 0.01% Triton | Potency, µM (titrated, usually from 114 µM), without a hit: top-dose activity change, negative = inhibition, most hits filed as inhibitors | hit rate 0.041% among 370,000 | AID 485294, 2010;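 note: 0% = no-compound wells and -100% = no-enzyme wells; nearly all actives have a fitted effect of over 25% in size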
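AmpC (5.3 nM in the dispensed reagent) in 20 mM phosphate pH 7.0 with 0.01% (detergent screen) or 0.0001% Triton X-100 was preincubated with compounds for 15 min at room temperature. Nitrocefin was then added from an 800 uM solution, and hydrolysis was followed at 480 nm.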
Giardia FBPA inh-1 = qHTS Assay for Inhibitors of Fructose-1,6-bisphosphate Aldolase from Giardia Lamblia | A8B2U2 | purified Giardia FBPA | Potency, µM (series often up to 59.6 µM), for the others: top-dose activity, negative = inhibition, hits mostly inhibitors | hit rate 0.71% among 290,000; note: % is set by controls: 0 for no effect and ±100 for the full control effect; nearly all actives have a fitted effect of over 55% in size
Target sequence (A8B2U2 whole entry, looked up): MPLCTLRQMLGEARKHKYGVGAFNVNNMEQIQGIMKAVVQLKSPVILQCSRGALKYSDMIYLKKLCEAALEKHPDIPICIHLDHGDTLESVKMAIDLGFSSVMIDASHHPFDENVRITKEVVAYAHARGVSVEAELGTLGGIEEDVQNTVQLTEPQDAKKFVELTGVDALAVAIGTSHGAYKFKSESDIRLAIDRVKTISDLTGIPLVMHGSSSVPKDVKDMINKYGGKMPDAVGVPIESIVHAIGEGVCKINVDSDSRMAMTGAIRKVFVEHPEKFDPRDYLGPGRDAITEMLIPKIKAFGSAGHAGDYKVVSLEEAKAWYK
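40 nM FBPA preincubated 10 min at RT with compound (up to 57.5 uM final), then substrate plus GAPDH/TPI/NAD/arsenate coupling and diaphorase/resazurin added. Fluorescence read after 20 min at RT, 525/598 nm.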
AmpC inh no detg = qHTS Inhibitors of AmpC Beta-Lactamase (assay without detergent). hit rate 0.52% among 330,000. AmpC nitrocefin hydrolysis, absorbance 480 nm, 0.0001% Triton. Potency, µM (doses to about 57.1 µM), for the others: at the highest dose activity change, negative = inhibition, most hits filed as inhibitors. P00811;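 note: plate controls were no compound for no effect and no enzyme for full effect; nearly all actives have a fitted effect of over 20% in size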
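AmpC (5.3 nM in the dispensed reagent) in 20 mM phosphate pH 7.0 with 0.01% (detergent screen) or 0.0001% Triton X-100 was preincubated with compounds for 15 min at room temperature. Nitrocefin was then added from an 800 uM solution, and hydrolysis was followed at 480 nm.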
SARS PLpro yeast = qHTS of Yeast-based Assay for SARS-CoV PLP; S. cerevisiae expressing SARS-CoV PLpro, growth rescue; Potency, µM (top dose mostly 32.9 µM), without a hit: at the highest dose activity, positive = growth rescue, usual class: activators; hit rate 0.19% among 330,000; AID 485353, 2010; calls by dose curve; note: 0% is about no effect; nearly all actives have a fitted effect of over 55% in size
Giardia growth = qHTS Assay for Inhibitors of Fructose-1,6-bisphosphate Aldolase from Giardia Lamblia: Giardia lamblia growth inhibition; Giardia lamblia trophozoite growth inhibition; hit rate 5% among 1,500; Potency, µM (doses to about 57.5 µM), inactives show at the top dose activity change, negative = inhibition, hits mostly inhibitors; shares compounds with Giardia FBPA inh-1;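 note: trophozoites exposed to compound for 48 h at 37 °C; % is set by controls: 0 for no effect and ±100 for the full control effect; nearly all actives have a fitted effect of over 70% in size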
Mammalian tox = qHTS Assay for Inhibitors of Fructose-1,6-bisphosphate Aldolase from Giardia Lamblia: Mammalian cellular toxicity | hit rate 4% among 1,500 | Potency, µM (titrated, usually from 57.5 µM), for inactives: at the top dose viability change, negative = toxicity, actives largely listed as inhibitors | shares compounds with Giardia FBPA inh-1 | mammalian cell viability counter-screen, qHTS;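 note: Chinese hamster ovary cells used as mammalian cytotoxicity surrogate; viability measured as cellular ATP by luminescence; compound exposure lasted 48 h before reading; % is set by controls: 0 for no effect and ±100 for the full control effect; nearly all actives have a fitted effect of over 60% in size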
Giardia FBPA inh-2 = qHTS Assay for Inhibitors of Fructose-1,6-bisphosphate Aldolase from Giardia Lamblia: Primary screen confirmation | shares compounds with Giardia FBPA inh-1 | purified Giardia aldolase enzyme activity, qHTS | Potency, µM (highest dose often 57.5 µM), inactives show top-dose activity change, negative = inhibition, usual class: inhibitors | hit rate 5% among 1,500; note: % is set by controls: 0 for no effect and ±100 for the full control effect; nearly all actives have a fitted effect of over 45% in size
Rabbit FBPA inh = qHTS Assay for Inhibitors of Fructose-1,6-bisphosphate Aldolase from Giardia Lamblia: Rabbit FBPA Selectivity. Rabbit muscle FBPA enzyme inhibition, selectivity counter-screen. shares compounds with Giardia FBPA inh-1. hit rate 4% among 1,500. Potency, µM (series often up to 57.5 µM), inactives show at the highest dose activity, negative = inhibition, hits mostly inhibitors; note: % is set by controls: 0 for no effect and ±100 for the full control effect; nearly all actives have a fitted effect of over 60% in size
Target sequence (P00883 whole entry, looked up): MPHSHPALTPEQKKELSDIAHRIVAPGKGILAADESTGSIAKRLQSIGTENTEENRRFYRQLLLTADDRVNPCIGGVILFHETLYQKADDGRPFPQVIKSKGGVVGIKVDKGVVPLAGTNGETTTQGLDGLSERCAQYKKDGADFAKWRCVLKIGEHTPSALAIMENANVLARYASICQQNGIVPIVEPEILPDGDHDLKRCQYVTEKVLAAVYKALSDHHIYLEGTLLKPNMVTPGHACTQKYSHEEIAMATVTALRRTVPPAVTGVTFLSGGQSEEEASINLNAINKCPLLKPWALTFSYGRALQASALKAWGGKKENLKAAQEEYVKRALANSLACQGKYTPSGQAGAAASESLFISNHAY
GAPDH coupling = qHTS Assay for Inhibitors of Fructose-1,6-bisphosphate Aldolase from Giardia Lamblia: Coupling assay counterscreen confirmation; shares compounds with Giardia FBPA inh-1; Potency, µM (series often up to 57.5 µM), inactives show top-dose activity change, negative = inhibition, hits mostly inhibitors; GAPDH coupling enzyme counterscreen, biochemical, qHTS; hit rate 6% among 1,500; note: % is set by controls: 0 for no effect and ±100 for the full control effect; nearly all actives have a fitted effect of over 55% in size
Starred values were filed as active, the others as inactive; ? = inconclusive; · = not tested or not shown; [ ] = dose if it differs, or a comment. Rows were chosen to be rich in hits. Some 1.4% of all compounds tested hit in one or more screens of this group. Unless noted, calls come from the whole dose curve; as a rule, active = well fitted curve in the direction sought with a large enough effect; inconclusive = small, poorly fitted or top-dose-only effect, or another doubt; inactive = no such curve, though single readings can be large; an effect the other way counts as inactive or inconclusive. Potency is the fitted concentration of half-maximal effect.

SMILES	NS1 inh	AmpC inh detg	Giardia FBPA inh-1	AmpC inh no detg	SARS PLpro yeast	Giardia growth	Mammalian tox	Giardia FBPA inh-2	Rabbit FBPA inh	GAPDH coupling
COc1cccc(C(=O)OCC(=O)c2ccc(S(=O)(=O)N3CCCCC3)cc2)c1OC	·	?	·	-7.1%	0.4%	·	·	·	·	·
NC(=O)CC(NC(=O)Cc1cccc2ccccc12)c1ccc(N2CCC(Cc3ccccc3)CC2)c([N+](=O)[O-])c1 (stereo not given)	-4.8%	?	4.7%	-39.2%	-6.9%	·	·	·	·	·
Cc1snc(SCC(=O)c2ccc(Cl)cc2)c1C#N	10.7%	?	-4.6%	-50.4%	-1.5%	·	·	·	·	·
Cc1cc(C)c(S(=O)(=O)NCCc2ccccc2)c(C)c1	-11.1%	-5.6%	-18.4%	-19.0%	-1.7%	·	·	·	·	·
CCOc1ccc(-c2nc3c(C#N)c[nH]n3c2NC2CCCCC2)cc1	·	8.0%	·	·	·	·	·	·	·	·
Cc1ccc(C2=CC(=O)C[C@H](c3ccc(Cl)cc3)C2)cc1	·	-3.1%	·	-10.4%	-1.6%	·	·	·	·	·
CCOC(=O)CCCc1ccc(/C(C)=N/NC(N)=S)cc1	-53.3%	-6.9%	6.29µM*	-34.9%	20.7%	13.2%[38.3 µM]	-1.3%	10.3%	9.5%	-3.2%
O=C(O)c1cc2nccc(-c3ccc(F)cc3)n2n1	3.1%	-12.0%	17.7µM*	-4.4%	1.9%	22.8%	-2.4%	13.0%	10.7%	6.1%
O=C(N/N=C/c1ccccn1)c1cccc(S(=O)(=O)Nc2ccccc2Cl)c1	-4.8%	-5.9%	15.8µM*	-44.7%	-0.4%	?	-9.8%	5.6%	-19.6%	?
CCN(CC)S(=O)(=O)c1cccc(C(=O)N/N=C/c2ccccn2)c1	·	-14.0%	17.7µM*	-41.1%	-0.6%	-29.8%	8.7%	9.0%	7.7%	6.6%
C(=C\CSc1ncn[nH]1)/CSc1ncn[nH]1	3.1%	?	?	-6.4%	-1.3%	0.4%[38.3 µM]	3.6%	-1.8%	1.0%	1.9%
COc1cc(-c2nc(S(=O)(=O)c3ccc(Cl)cc3)c(N3CCOCC3)o2)cc(OC)c1OC	-57.3%	-0.6%	1.3%	-3.5%	-2.8%	·	·	·	·	·
CCCC(O)(c1ccc(Br)cc1)C(CN1CCOCC1)c1ccc(Cl)cc1 (stereo not given)	3.8%	-9.2%	-20.1%	104.8%	-1.0%	·	·	·	·	·
CCOC(=O)C1=C(O)/C(=C/c2ccc(CNC(=O)C(=O)Nc3ccc(C)cc3)o2)N=C1C	21.9%	1.4%	4.46µM*	-24.2%	-6.8%	?	?	-28.2%	-13.0%	6.2%
O=C(O)CNC(=O)CC1S/C(=N/N=C2\CSC(=O)N2)NC1=O (stereo not given)	2.0%	4.1%	5.61µM*	-18.1%	4.9%	12.7%[38.3 µM]	4.5%	-10.3%	7.6%	-8.4%
CCN(CC)S(=O)(=O)c1cccc(C(=O)N/N=C/c2cccc(O)c2O)c1	5.1%	-4.8%	?	-51.8%	?	·	·	·	·	·
C/C(=N\NC(N)=S)c1ccccc1	-2.8%	-3.5%	15.8µM*	-16.5%	7.0%	26.6%	6.7%	5.5%	5.3%	7.2%
Cn1c(=O)c(C(=O)Nc2ncccc2O)c(O)c2ccccc21	-152.2%	-10.1%	8.89µM*	4.5%	0.2%	7.3%[10.4 µM]	-4.7%	?	?	-14.1%
Cc1cc(C)c(C(=O)NC2CCCc3c2cnn3-c2cccc(C)c2C)o1 (stereo not given)	-6.2%	0.7%	·	43.8%	3.3%	·	·	·	·	·
CC(C)(C)C(=O)N1CCN(S(=O)(=O)c2ccc3c(c2)OCCCO3)CC1	·	?	·	3.2%	-0.8%	·	·	·	·	·
O=C(O)c1ccc[nH]c1=S	-5.1%	2.2%	4.46µM*	-8.6%	0.4%	26.6%[38.3 µM]	-7.0%	1.6%	-0.3%	8.8%
COc1cc(-c2nc(S(=O)(=O)c3ccc(C)cc3)c(N3CCOCC3)o2)cc(OC)c1OC	2.3%	-4.9%	35.5µM*	-3.5%	-9.6%	?	-21.8%	2.5%	9.7%	6.3%
Cc1c(O)ccc2c(CN3CCN(Cc4ccccc4)CC3)cc(=O)oc12	7.9%	-3.9%	-6.2%	-24.7%	0.2%	·	·	·	·	·
O=c1c2ccccc2[se]n1-c1ccccc1	-28.0%	?	7.92µM*	?	-75.7%	20µM*	?	?	22.4µM*	-6.2%
CCCOc1ccc(/C=N/Nc2ccccc2[N+](=O)[O-])c(O)c1	-4.8%	5.1%	2.0%	-25.7%	-11.9%	·	·	·	·	·
SMILES	NS1 inh	AmpC inh detg	Giardia FBPA inh-1	AmpC inh no detg	SARS PLpro yeast	Giardia growth	Mammalian tox	Giardia FBPA inh-2	Rabbit FBPA inh	GAPDH coupling
COc1ccc(CN(C(=O)c2cnccn2)C(C(=O)NC(C)(C)C)c2cc(OC)c(OC)c(OC)c2)cc1 (stereo not given)	-3.0%	-8.1%	-2.3%	26.7%	-4.3%	·	·	·	·	·
C/C(=N\NC(N)=S)c1ccc2c(c1)OCCO2	-5.0%	-5.2%	17.7µM*	-24.7%	1.5%	?	-9.6%	11.0%	8.2%	9.5%
O=c1cc(CN2CCN(Cc3ccccc3)CC2)c2ccc(O)c(O)c2o1	3.1%	-5.2%	17.8µM*	-21.1%	7.3%	-28.2%	-27.6%	?	?	-24.0%
CC(=O)c1cccc(NC(=O)CCn2nc(C)c(S(=O)(=O)N(C)C)c2C)c1	·	10.4%	·	·	·	·	·	·	·	·
CSC1=NS(=O)(=O)c2c(C)nn(C)c2S1	-0.6%	1.0%	15.8µM*	101.8%	1.2%	30.0%	8.7%	-2.6%	39.8µM*	?
CCn1ncc(-c2ccnc3cc(C(=O)O)nn23)c1C	·	0.1%	15.8µM*	-15.4%	-8.8%	22.9%	24.8%	-2.1%	-3.5%	-1.5%
CCOC(=O)/C=C/C(=O)Nc1ccc(S(=O)(=O)N2CCCCCC2)cc1	-2.4%	-3.5%	0.5%	-36.5%	0.8%	·	·	·	·	·
O=C(COC(=O)C1CCN(S(=O)(=O)c2cccc3cccnc23)CC1)c1ccc([N+](=O)[O-])cc1	8.2%	-13.0%	-2.3%	-37.2%	-2.1%	·	·	·	·	·
